Assay results: PubChem BioAssay
For some assays here: Measured potencies and affinities stand elsewhere. Active and inactive are the calls of the source.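 The calls were made as follows, unless noted: active = signal rise over 3 SD above mean of control wells given weak agonist, in both repeats and first screen; inactive = the rest.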

How the values were obtained:
[1] = tested on: TRPC4 beta (transient receptor potential cation channel C4), mouse; test: activators of mouse TRPC4 channel, confirmation, cell-based, Fluo4 calcium, HEK293 TRPC4beta/mu-opioid, duplicates, 10 µM (AID 2426;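 active = fluorescence ratio normalized to control raised more than 50% in primary screen plus both repeat runs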); conditions: Fluo4 calcium fluorescence, at 10 µM; hits give high values
[2] = tested on: transient receptor potential cation channel C4 beta (TRPC4), mouse; test: activators of mouse TRPC4 channel, confirmation, cell-based, second round, Fluo4, HEK293 TRPC4beta/mu-opioid, 1 µM (AID 2461;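 active = primary screen active and over 50% activation in each of two duplicate runs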); conditions: Fluo4 calcium fluorescence, at 1 µM; hits give high values
[3] = tested on: TRPC4 (transient receptor potential cation channel C4 beta), mouse; test: positive allosteric modulators of mouse TRPC4, confirmation, cell-based, second round, Fluo-4, HEK293 TRPC4beta/mu-opioid, 1 µM (AID 2554;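 active = primary screen hit whose fluorescence ratio, in both repeats, exceeds the weak agonist control mean by 3 SD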); conditions: DAMGO EC20, Fluo-4 calcium flux, at 1 µM; hits give high values
[4] = tested on: TRPC4 beta (transient receptor potential cation channel C4), mouse; test: positive allosteric modulators of mouse TRPC4, confirmation, cell-based, Fluo-4, HEK293 TRPC4beta/mu-opioid (AID 2555;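 active = primary screen hit whose calcium fluorescence ratio, in both repeats, exceeds the weak agonist control mean by 3 SD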); conditions: DAMGO EC20, Fluo-4 calcium flux, at 10 µM; hits give high values
[5] = target: Short transient receptor potential channel 4 (Mus musculus) (UniProt Q9QUQ5); test: inhibitors of mouse TRPC4 channel, confirmation, cell-based, Fluo4, HEK293 TRPC4beta/mu-opioid (AID 2636;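 active = calcium signal cut by more than 3 SD below the full-agonist control yet still positive, in both repeats and the earlier primary screen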); conditions: DAMGO, Fluo4 calcium flux, at 10 µM; hits give high values
Sequence of Short transient receptor potential channel 4 (Mus musculus) (Q9QUQ5 whole entry, looked up): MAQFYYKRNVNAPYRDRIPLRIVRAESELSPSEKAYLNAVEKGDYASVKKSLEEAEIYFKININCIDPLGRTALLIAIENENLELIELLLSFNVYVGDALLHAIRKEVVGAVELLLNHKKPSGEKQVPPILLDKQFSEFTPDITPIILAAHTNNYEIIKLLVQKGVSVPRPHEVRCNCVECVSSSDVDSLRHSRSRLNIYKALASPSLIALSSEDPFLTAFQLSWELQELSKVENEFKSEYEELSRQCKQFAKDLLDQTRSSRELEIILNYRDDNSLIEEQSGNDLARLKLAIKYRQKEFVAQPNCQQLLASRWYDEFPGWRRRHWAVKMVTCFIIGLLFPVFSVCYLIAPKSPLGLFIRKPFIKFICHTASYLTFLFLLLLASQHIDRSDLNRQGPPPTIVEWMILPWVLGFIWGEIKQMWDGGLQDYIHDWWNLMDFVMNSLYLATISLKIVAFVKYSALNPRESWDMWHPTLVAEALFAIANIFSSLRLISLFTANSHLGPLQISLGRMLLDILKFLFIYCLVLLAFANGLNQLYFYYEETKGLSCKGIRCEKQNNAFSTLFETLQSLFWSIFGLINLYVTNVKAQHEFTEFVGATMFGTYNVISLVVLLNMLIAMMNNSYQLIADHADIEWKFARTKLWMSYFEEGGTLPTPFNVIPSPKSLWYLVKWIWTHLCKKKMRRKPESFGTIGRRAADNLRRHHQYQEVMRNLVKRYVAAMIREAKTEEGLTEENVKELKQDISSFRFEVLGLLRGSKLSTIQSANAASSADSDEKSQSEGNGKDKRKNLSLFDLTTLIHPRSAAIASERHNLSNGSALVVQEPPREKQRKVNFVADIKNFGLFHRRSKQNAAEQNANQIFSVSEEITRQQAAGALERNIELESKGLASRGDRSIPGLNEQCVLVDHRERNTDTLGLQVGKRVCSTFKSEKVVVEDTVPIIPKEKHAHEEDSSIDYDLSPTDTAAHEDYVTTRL

[6] = target: Short transient receptor potential channel 4 (Mus musculus) (UniProt Q9QUQ5); test: inhibitors of mouse TRPC4 channel, confirmation, cell-based, second round, Fluo4, HEK293 TRPC4beta/mu-opioid, 1 µM (AID 2637;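 active = calcium signal ratio cut to more than 3 SD under the fully stimulated control mean yet still positive, in both repeats and the primary screen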); conditions: Fluo4 calcium flux, DAMGO, at 1 µM; hits give high values
[7] = target: Short transient receptor potential channel 4 (Mus musculus) (UniProt Q9QUQ5); test: mouse TRPC4 channel activators, dose response, cell-based, HEK293 TRPC4/mu-opioid, Fluo-4 calcium (AID 434937;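 active = primary screen activator hit with a dose response curve and TRPC4 channel activation at any tested dose; inactive = no activation, no dose response, or not a primary hit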)
[8] = target: Short transient receptor potential channel 4 (Mus musculus) (UniProt Q9QUQ5); test: TRPC4 positive allosteric modulators, dose response, cell-based, HEK293 TRPC4/mu-opioid, Fluo-4 calcium, EC20 DAMGO (AID 434941;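 active = earlier screen potentiator hit that boosts the TRPC4 ion channel at some dose, with a dose response; inactive = no potentiation, no dose response, or not a prior hit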;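 also: calcium entry triggered by an EC20 dose of DAMGO at the co-expressed mu-opioid receptor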)
[9] = target: Short transient receptor potential channel 4 (Mus musculus) (UniProt Q9QUQ5); test: mouse TRPC4 channel inhibitors, dose response, cell-based, HEK293 TRPC4/mu-opioid, Fluo-4 calcium (AID 434942;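 active = primary screen inhibitor hit that blocks the TRPC4 channel at some tested dose, yielding a dose curve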)
[10] = target: Short transient receptor potential channel 6 (Mus musculus) (UniProt Q61143); test: inhibition of mouse TRPC6 channel, confirmation, selectivity assay for TRPC4 inhibitor project, cell-based, HEK293, membrane potential dye, duplicate (AID 434948;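 active = active in primary screen and both duplicates, each dropping signal beyond three positive-control SD with fluorescence still positive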); conditions: HEK293 TRPC6, membrane potential dye fluorescence, at 10 µM, stimulated with maximal-effect acetylcholine; hits give high values
Sequence of Short transient receptor potential channel 6 (Mus musculus) (Q61143 whole entry, looked up): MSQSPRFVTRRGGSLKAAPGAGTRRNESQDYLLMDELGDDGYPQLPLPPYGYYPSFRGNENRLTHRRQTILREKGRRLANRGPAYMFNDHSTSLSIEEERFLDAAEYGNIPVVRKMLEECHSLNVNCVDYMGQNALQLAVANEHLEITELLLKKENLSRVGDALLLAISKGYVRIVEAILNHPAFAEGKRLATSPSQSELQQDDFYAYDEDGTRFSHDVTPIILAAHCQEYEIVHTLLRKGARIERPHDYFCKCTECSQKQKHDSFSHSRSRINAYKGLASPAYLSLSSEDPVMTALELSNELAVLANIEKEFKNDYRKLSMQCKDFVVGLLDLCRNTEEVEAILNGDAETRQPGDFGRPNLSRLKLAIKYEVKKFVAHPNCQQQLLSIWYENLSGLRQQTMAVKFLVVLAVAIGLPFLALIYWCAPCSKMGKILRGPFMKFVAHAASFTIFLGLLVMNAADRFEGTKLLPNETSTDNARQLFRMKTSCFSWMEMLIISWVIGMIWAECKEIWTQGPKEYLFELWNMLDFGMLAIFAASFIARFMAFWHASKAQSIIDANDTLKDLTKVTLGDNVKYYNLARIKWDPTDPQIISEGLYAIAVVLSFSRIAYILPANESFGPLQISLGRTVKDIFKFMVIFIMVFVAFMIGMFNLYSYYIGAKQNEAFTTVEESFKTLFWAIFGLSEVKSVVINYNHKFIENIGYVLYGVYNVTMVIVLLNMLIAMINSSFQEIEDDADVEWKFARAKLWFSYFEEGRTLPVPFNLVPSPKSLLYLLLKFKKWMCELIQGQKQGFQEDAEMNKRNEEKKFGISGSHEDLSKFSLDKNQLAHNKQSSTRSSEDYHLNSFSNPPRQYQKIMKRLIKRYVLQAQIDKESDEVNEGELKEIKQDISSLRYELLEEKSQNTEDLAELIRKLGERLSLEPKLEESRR

[11] = target: Short transient receptor potential channel 6 (Mus musculus) (UniProt Q61143); test: activation of mouse TRPC6 channel, confirmation, selectivity assay for TRPC4 activator project, cell-based, HEK293, membrane potential dye, duplicate (AID 434950;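 active = membrane potential signal rise above negative control mean plus 3 SD in both duplicates, also active in the earlier TRPC4 screen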); conditions: HEK293 TRPC6, membrane potential fluorescence, at 10 µM; hits give high values
[12] = target: Short transient receptor potential channel 6 (Mus musculus) (UniProt Q61143); test: TRPC6 potentiation by TRPC4 potentiator hits, confirmation, selectivity assay for TRPC4 potentiator project, HEK293 cells, membrane potential dye, duplicate (AID 434952;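 active = compound raising the membrane signal above positive-control mean plus 3 SD in both repeats, and a primary screen hit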); conditions: HEK293 TRPC6, membrane potential dye fluorescence, at 10 µM, maximal acetylcholine added after compound; hits give high values
[13] = target: Short transient receptor potential channel 4 (Mus musculus) (UniProt Q9QUQ5); test: calcium flux activators in TRPC4/5HT1a cells, counter-screen for TRPC4 activator project, cell-based, second counter screen, HEK293 TRPC4/5HT1a, Fluo-4 (AID 434977;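 active = calcium signal rise above buffer-control mean plus 5 SD in both duplicates, and also a hit in the primary screen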); conditions: Fluo-4 calcium flux, at 10 µM; hits give high values
[14] = calcium flux inhibitors in TRPC4/5HT1a cells, confirmation, counter-screen for TRPC4 inhibitor project, cell-based, second counter screen, HEK293 TRPC4/5HT1a, Fluo-4 (AID 434978;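 active = primary screen active whose calcium signal fell more than 3 SD beyond the full-serotonin control mean in both duplicate plates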;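 also: serotonin given first at submaximal then at maximal dose after compound preincubation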); conditions: Fluo-4 calcium flux, at 10 µM, serotonin added to trigger calcium flux; hits give high values
[15] = tested on: TRPC4 (mouse), co-expressed with 5HT1a in HEK293; test: calcium flux potentiators in TRPC4/5HT1a cells, confirmation, counter-screen for TRPC4 potentiator project, cell-based, second counter screen, HEK293 TRPC4/5HT1a, Fluo-4 (AID 434979); conditions: Fluo-4 calcium flux, at 10 µM, serotonin added at its EC20 dose; hits give high values
[16] = calcium flux activation in mu-opioid HEK293 cells, confirmation, counter-screen for TRPC4 activator project, cell-based, HEK293 mu-opioid receptor line (AID 449723;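 active = hit in primary screen, with calcium signal over 5 SD above buffer well mean in both duplicates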;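 also: counter screen cells carry the mu-opioid receptor alone and lack TRPC4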); conditions: Fluo-4 calcium fluorescence, at 10 µM; hits give high values
[17] = calcium flux enhancement in mu-opioid HEK293 cells, confirmation, counter-screen for TRPC4 allosteric potentiator project, cell-based, HEK293 mu-opioid receptor line (AID 449724;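 active = calcium signal rise more than 3 SD above the low-dose agonist control mean, in both duplicate plates and the primary screen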); conditions: Fluo-4 calcium flux, at 10 µM, compound added before EC20 DAMGO stimulus; hits give high values

For `CCOC(=O)c1ccc(NC(=S)N2CCSC2c2ccc(Cl)cc2)cc1` (centres undefined), which outcome [1] is on record?
The outcome was “inactive”.

And the outcome [2]?
Its outcome is “inactive”.

What about the outcome [3] of the same molecule?
Its outcome is “inactive”.

What about the potentiation [4] of the same molecule?
The potentiation was 21% (active).

And the outcome [5]?
The outcome was “inactive”.

And the outcome [6]?
Its outcome is “inactive”.

What about the outcome [7] of the same molecule?
The outcome was “inactive”.

And the outcome [8]?
The outcome was “inactive”.

What about the outcome [9] of the same molecule?
The outcome was “inactive”.

What about the outcome [10] of the same molecule?
The outcome was “inactive”.

What about the outcome [11] of the same molecule?
The outcome was “inactive”.

What about the outcome [12] of the same molecule?
Its outcome is “inactive”.

And the outcome [13]?
Its outcome is “inactive”.

What about the outcome [14] of the same molecule?
The outcome was “inactive”.

And the potentiation [15]?
Its potentiation is 26.4% (active).

And the outcome [16]?
Its outcome is “inactive”.

What about the outcome [17] of the same molecule?
Its outcome is “inactive”.

For `O=[N+]([O-])c1cc([N+](=O)[O-])c2oc(-c3ccccc3)c(Br)c2c1O`, which outcome [1] is on record?
Its outcome is “inactive”.

And the outcome [2]?
Its outcome is “inactive”.

What about the outcome [3] of the same molecule?
The outcome was “inactive”.

What about the outcome [4] of the same molecule?
The outcome was “inactive”.

And the outcome [5]?
The outcome was “inactive”.

And the outcome [6]?
The outcome was “inactive”.

What about the outcome [7] of the same molecule?
Its outcome is “inactive”.

What about the outcome [8] of the same molecule?
The outcome was “inactive”.

What about the outcome [9] of the same molecule?
The outcome was “inactive”.

What about the outcome [10] of the same molecule?
Its outcome is “inactive”.

And the outcome [11]?
Its outcome is “inactive”.

And the outcome [12]?
The outcome was “inactive”.

And the outcome [13]?
The outcome was “inactive”.

What about the outcome [14] of the same molecule?
Its outcome is “inactive”.

And the outcome [15]?
The outcome was “inactive”.

What about the outcome [16] of the same molecule?
The outcome was “inactive”.

And the outcome [17]?
Its outcome is “inactive”.

Which outcome [1] does the source give for `Cc1ccc(C(C)C)c(OCCCCN2CCNCC2)c1` here?
Its outcome is “inactive”.

And the outcome [2]?
The outcome was “inactive”.

What about the potentiation [3] of the same molecule?
Its potentiation is 11% (active).

And the outcome [4]?
The outcome was “inactive”.

What about the outcome [5] of the same molecule?
The outcome was “inactive”.

What about the outcome [6] of the same molecule?
The outcome was “inactive”.

And the outcome [7]?
Its outcome is “inactive”.

And the outcome [8]?
The outcome was “inactive”.

And the outcome [9]?
The outcome was “inactive”.

And the outcome [10]?
The outcome was “inactive”.

And the outcome [11]?
The outcome was “inactive”.

What about the outcome [12] of the same molecule?
Its outcome is “inactive”.

What about the outcome [13] of the same molecule?
The outcome was “inactive”.

And the outcome [14]?
Its outcome is “inactive”.

And the potentiation [15]?
The potentiation was 23.8% (active).

And the outcome [16]?
The outcome was “inactive”.

And the outcome [17]?
The outcome was “inactive”.

Which results are given for `Cc1ccc(NC(=O)CN(C)C(=O)CNC(=O)c2sc3ccccc3c2Cl)cc1`?
outcome [1]: inactive; outcome [2]: inactive; outcome [3]: inactive; outcome [4]: inactive; outcome [5]: inactive; outcome [6]: inactive; outcome [7]: inactive; outcome [8]: inactive; outcome [9]: inactive; outcome [10]: inactive; outcome [11]: inactive; outcome [12]: inactive; outcome [13]: inactive; outcome [14]: inactive; potentiation [15]: 29.5% (active); outcome [16]: inactive; outcome [17]: inactive

For `N=c1c(C(=O)NCC2CCCO2)cc2c(=O)n3ccccc3nc2n1Cc1ccccc1Cl` (centres undefined), which outcome [1] is on record?
Its outcome is “inactive”.

What about the outcome [2] of the same molecule?
The outcome was “inactive”.

And the potentiation [3]?
The potentiation was 96% (active).

What about the potentiation [4] of the same molecule?
Its potentiation is 102% (active).

What about the outcome [5] of the same molecule?
The outcome was “inactive”.

What about the outcome [6] of the same molecule?
The outcome was “inactive”.

What about the outcome [7] of the same molecule?
Its outcome is “inactive”.

What about the outcome [8] of the same molecule?
The outcome was “inactive”.

And the outcome [9]?
The outcome was “inactive”.

And the outcome [10]?
Its outcome is “inactive”.

What about the outcome [11] of the same molecule?
The outcome was “inactive”.

And the outcome [12]?
Its outcome is “inactive”.

What about the outcome [13] of the same molecule?
The outcome was “inactive”.

What about the outcome [14] of the same molecule?
Its outcome is “inactive”.

And the potentiation [15]?
Its potentiation is 101% (active).

What about the outcome [16] of the same molecule?
Its outcome is “inactive”.

What about the outcome [17] of the same molecule?
The outcome was “inactive”.

Which outcome [1] does the source give for `CN(C)CCCSc1nc(-c2ccccc2)nc2c1CCC2` here?
Its outcome is “inactive”.

And the outcome [2]?
Its outcome is “inactive”.

And the potentiation [3]?
Its potentiation is 8% (active).

And the outcome [4]?
Its outcome is “inactive”.

What about the outcome [5] of the same molecule?
Its outcome is “inactive”.

What about the outcome [6] of the same molecule?
Its outcome is “inactive”.

What about the outcome [7] of the same molecule?
Its outcome is “inactive”.

What about the outcome [8] of the same molecule?
Its outcome is “inactive”.

What about the outcome [9] of the same molecule?
Its outcome is “inactive”.

And the outcome [10]?
Its outcome is “inactive”.

And the outcome [11]?
Its outcome is “inactive”.

What about the outcome [12] of the same molecule?
The outcome was “inactive”.

And the outcome [13]?
The outcome was “inactive”.

What about the outcome [14] of the same molecule?
Its outcome is “inactive”.

What about the outcome [15] of the same molecule?
The outcome was “inactive”.

What about the outcome [16] of the same molecule?
Its outcome is “inactive”.

And the outcome [17]?
The outcome was “inactive”.

With `CCOc1ccc(N=CNc2ccc(OCC)cc2)cc1` as the molecule, how does the outcome [1] read?
Its outcome is “inactive”.

What about the outcome [2] of the same molecule?
Its outcome is “inactive”.

What about the potentiation [3] of the same molecule?
Its potentiation is 18% (active).

And the outcome [4]?
The outcome was “inactive”.

And the outcome [5]?
Its outcome is “inactive”.

And the outcome [6]?
The outcome was “inactive”.

And the outcome [7]?
Its outcome is “inactive”.

And the outcome [8]?
Its outcome is “inactive”.

What about the outcome [9] of the same molecule?
The outcome was “inactive”.

What about the outcome [10] of the same molecule?
The outcome was “inactive”.

What about the outcome [11] of the same molecule?
Its outcome is “inactive”.

What about the outcome [12] of the same molecule?
Its outcome is “inactive”.

What about the outcome [13] of the same molecule?
The outcome was “inactive”.

What about the outcome [14] of the same molecule?
The outcome was “inactive”.

What about the potentiation [15] of the same molecule?
The potentiation was 23% (active).

And the outcome [16]?
Its outcome is “inactive”.

What about the outcome [17] of the same molecule?
Its outcome is “inactive”.
